# rCAG RNA binder: r(CAG) repeat RNA binding; TO-PRO-1 dye displacement fluorescence; inhibition, % at 3 µM; 370,000 compounds, 1.3% hits; AID 651821;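 active = inhibition above the plate cutoff, the mean of all test compounds on that plate plus 3 SD, cut at about 35% in these data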;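 note: higher means more dye released from RNA so lower well fluorescence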
# Pemphigus Ab inh: human desmoglein-3 autoantibody binding inhibition; DSG3-coupled beads, scFv-anti-DSG3-GFP binding, flow cytometry; hits give low values; binding (percent of control), % at 10 µM; 310,000 compounds, 0.48% hits; AID 588358;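 active = binding more than 3 SD below its plate's average and above zero; inconclusive = below that plate limit but binding exactly zero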;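 note: hits lower antibody fragment binding to DSG3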
# Target sequence (P32926 whole entry, looked up, the tested form may be a part): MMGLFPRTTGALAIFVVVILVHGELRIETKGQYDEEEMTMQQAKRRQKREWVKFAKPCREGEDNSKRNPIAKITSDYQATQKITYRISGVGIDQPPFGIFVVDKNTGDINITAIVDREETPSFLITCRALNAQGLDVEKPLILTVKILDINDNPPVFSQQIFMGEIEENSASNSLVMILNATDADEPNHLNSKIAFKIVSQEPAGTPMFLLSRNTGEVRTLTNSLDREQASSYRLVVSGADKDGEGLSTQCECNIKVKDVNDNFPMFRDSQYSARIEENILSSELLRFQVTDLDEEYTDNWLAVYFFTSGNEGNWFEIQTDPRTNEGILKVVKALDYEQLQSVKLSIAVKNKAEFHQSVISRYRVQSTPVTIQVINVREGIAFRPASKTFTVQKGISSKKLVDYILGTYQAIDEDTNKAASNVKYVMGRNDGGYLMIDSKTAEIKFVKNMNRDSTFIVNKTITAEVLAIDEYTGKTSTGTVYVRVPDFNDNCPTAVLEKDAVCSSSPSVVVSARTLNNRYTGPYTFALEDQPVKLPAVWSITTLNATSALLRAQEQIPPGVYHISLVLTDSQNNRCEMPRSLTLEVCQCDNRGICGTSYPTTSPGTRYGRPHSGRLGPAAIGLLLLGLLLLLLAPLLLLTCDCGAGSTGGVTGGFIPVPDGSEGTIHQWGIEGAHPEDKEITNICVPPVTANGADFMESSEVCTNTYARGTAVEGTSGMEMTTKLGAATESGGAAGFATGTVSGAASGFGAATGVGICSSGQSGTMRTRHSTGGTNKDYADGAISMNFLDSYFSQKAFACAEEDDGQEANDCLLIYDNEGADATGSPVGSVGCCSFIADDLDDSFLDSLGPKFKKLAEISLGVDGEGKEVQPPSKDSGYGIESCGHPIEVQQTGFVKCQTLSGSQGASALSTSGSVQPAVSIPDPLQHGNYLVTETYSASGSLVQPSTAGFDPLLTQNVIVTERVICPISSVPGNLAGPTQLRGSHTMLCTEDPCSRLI
# MsrA act: bovine methionine sulfoxide reductase A activation; purified bovine MsrA, absorbance read-out; activation, % at 10.6 µM; 360,000 compounds, 0.3% hits; AID 602163; in the data active = activation above about 7.5%
# MsrA inhibitor: inhibits bovine methionine sulfoxide reductase A. purified bovine MsrA, absorbance read-out. inhibition, % at 15.5 µM. 360,000 compounds, 0.75% hits; in the data active = inhibition above about 4.5%
# DAGLB inh: diacylglycerol lipase beta (human) inhibition. Q8NCG7. HEK293T DAGLB membrane lysate, EnzChek fluorogenic substrate. inhibition, % at 5.17 µM. 340,000 compounds, 0.059% hits; in the data active = inhibition above about 34%
# NadD inh: blocks S. aureus nicotinate mononucleotide adenylyltransferase; inhibition, % at 20 µM; 360,000 compounds, 0.78% hits; AID 602399; purified NadD enzyme, colorimetric absorbance read-out; in the data active = inhibition above about 26%
# Hits are given with their value; – = inactive; ? = inconclusive; · = no result shown. Compounds with a hit are over-represented: about 3.2% of the library has one in this group of screens.
SMILES,rCAG RNA binder,Pemphigus Ab inh,MsrA act,MsrA inhibitor,DAGLB inh,NadD inh
C[C@H](O)[C@@H]1CN2CCc3c([nH]c4c(-c5ccccc5)cccc34)[C@@H]2C[C@@H]1N(C)C(=S)NCCc1ccccc1,–,·,·,–,·,·
CO[C@@]1(NC(=O)CSCC#N)C(=O)N2C(C(=O)O)=C(CSc3nnnn3C)CS[C@@H]21,52,–,–,–,–,–
COc1ccc(Cn2c(NC(=O)c3ccccc3)nc(Cc3ccccc3)c2-c2ccccc2)c(OC)c1,–,·,·,·,·,·
COc1ccc(C(=O)c2ccccc2)c2c(O)ccc(C(=O)c3ccccc3)c12,–,–,–,–,–,31
Cn1c(SCC(=O)Nc2ccccc2-c2ccccc2)nnc1-c1ccccc1,–,·,·,·,·,·
CCCCCCCCCCC(C(=O)O)C1(C(=O)O)CCC(=O)O1 (stereo not drawn),–,·,–,–,·,–
CCN(C(=O)CN1C(=O)S/C(=C\C=C\c2ccccc2)C1=O)C1CCS(=O)(=O)C1 (stereo not drawn),–,–,–,4.6,–,–
CC1(C(=O)NS(=O)(=O)c2ccccc2Cl)CCN1C(=O)C1(c2ccc(Cl)cc2)CCC1 (stereo not drawn),47,·,–,–,·,–
Cc1cccc(NC(=O)c2nc[nH]c2C(=O)NCc2ccccc2)c1,–,–,–,–,–,–
CSc1ccccc1OCc1cc(C(=O)NCCC2=CCCCC2)no1,–,25,–,–,–,–
Cn1c(SCC(=O)NCCN2CCCCC2)nc2cccnc21,–,·,·,·,·,·
Cc1ccc(S(=O)(=O)/N=C2/C=C(Sc3ncn[nH]3)C(=O)c3ccccc32)cc1,·,94,–,·,–,50
CCS(=O)(=O)C1=NN2C(=N)/C(=C\c3ccc(OS(=O)(=O)c4ccccc4)cc3)C(=O)N=C2S1,·,–,–,·,–,–
CC1=NN(C(N)=S)C(=O)C1N=Nc1ccccc1C(=O)O (stereo not drawn),–,–,–,–,–,–
CCCNC(=O)CCn1c(=S)oc2ccccc21,–,–,–,–,–,–
COC(=O)[C@]12C[C@H](CC(=O)NCCc3ccccc3OC)C(=O)N(Cc3ccco3)C1=C[C@H](COCc1ccccc1)O[C@@H]2C,–,·,·,·,·,·
N#CC1=C(SCC(=O)Nc2cccc3cccnc23)NC(=O)C(C#N)C12CCCCC2 (stereo not drawn),48,–,–,–,–,–
COc1cccc(-c2nc(CS(=O)CC(=O)NC3CCCC3)c(C)o2)c1 (stereo not drawn),–,–,–,–,–,–
O=Cc1ccc([B-](F)(F)F)o1,–,·,·,–,·,·
Cn1c(N)c(C(=O)COC(=O)C2Cc3ccccc3CN2S(C)(=O)=O)c(=O)n(C)c1=O (stereo not drawn),–,75.7,–,–,–,–
Cc1cc(F)ccc1S(=O)(=O)Nc1ccccc1C(=O)Nc1ncn[nH]1,–,–,–,–,–,–
CSc1nc2nccc(-c3ccc4c(c3)OCO4)n2n1,–,104,–,–,–,–
COc1ccc(-c2cc(C#N)nc(Cl)n2)cc1,–,·,–,5.1,–,–
Nc1ccc(Cn2ccc3c4c(N)nc(N)nc4ccc32)cc1,–,–,–,–,–,–
Cc1cccc(C(=O)Nc2c(-c3ccc(C(F)(F)F)cc3)nc3ncccn23)c1,–,·,·,·,·,·
SMILES,rCAG RNA binder,Pemphigus Ab inh,MsrA act,MsrA inhibitor,DAGLB inh,NadD inh
COc1ccc(/C=C/C2=NN(Cc3ccccc3)C(=O)CC2)cc1,–,–,–,–,–,–
Cc1ccc(NC(=O)COC(=O)Cc2c[nH]c3ccccc23)cc1,–,–,–,–,–,–
NC(=O)[C@@H]1CCCCNc2c(I)cc([N+](=O)[O-])cc2C(=O)N[C@@H](CCC(=O)O)C(=O)N[C@@H](CO)C(=O)N1,46,–,–,–,–,–
Cc1oc2cc(O)ccc2c(=O)c1N1C(=O)c2ccccc2C1=O,–,–,–,–,–,–
COc1ccc(NC(=O)C2=CC(c3ccco3)=NS(=O)(=O)N2C)cc1,–,–,–,–,–,–
Cc1ccc(S(=O)(=O)N2[C@@H](c3ccccc3F)C(C(=O)O)=CC[C@H]2c2cccc(Cl)c2)cc1,–,–,–,–,–,–
N#Cc1ccc(-c2nc3ccc(Cl)cn3c2Cc2ccccc2)cc1,–,·,–,–,·,–
COc1ccc2ccccc2c1/C=N/NC(=O)c1ccccc1F,–,–,–,–,–,–
COc1ccc(CN2C(=O)CSCCC2(C)c2nnnn2-c2c(C)cccc2C)cc1 (stereo not drawn),–,·,·,·,·,·
N#Cc1c(SCC(=O)Nc2ccccc2)nsc1SCC(=O)Nc1ccccc1,–,67,–,–,–,–
Cc1cc(/C=C(/C#N)c2nc3ccccc3[nH]2)c(C)n1-c1ccccc1C(=O)O,–,–,–,–,–,–
O=C(c1cc(Cl)cc(Cl)c1)N1CC[C@H]2[C@H](CCCN2Cc2cc(F)cc(F)c2)C1,–,·,·,·,·,·
CCOC(=O)COc1ccc(Br)cc1/C=C/c1[nH]c(=O)[nH]c(=O)c1[N+](=O)[O-],77,–,–,–,–,–
COc1ccc(C(=O)Oc2ccc3c(c2)OCO3)cc1OC,–,21,–,–,–,–
O=C(CN1CCCC1c1cccs1)Nc1cc(S(=O)(=O)N2CCCCC2)ccc1Cl (stereo not drawn),–,–,–,–,–,–
O=C(/C=C1\NC2(CCCC2)Cc2ccccc21)C(=O)N/N=C/c1ccc(O)c(O)c1,–,–,–,–,–,38
COc1ccc(CNC(=O)c2ccc(-c3ccccc3)cc2)cc1OC,–,76,–,–,–,–
Cc1c(N=Cc2nc3ccccc3n2C)c(=O)n(-c2ccccc2)n1C,–,–,–,5.1,–,–
COc1ccc(N2CCN(C(=O)COC(=O)c3nc(Cl)ccc3Cl)CC2)cc1,–,–,–,–,–,–
O=C(Nc1ccc(Oc2ccccc2)cc1)c1ccc(Cn2c(=O)[nH]c3ccsc3c2=O)cc1,–,51.1,–,–,–,–
Cc1ccc(C(=O)Nc2ccc(C(=O)N/N=C/c3c[nH]c4ccccc34)cc2)cc1,–,–,–,–,–,–
CCCCCC[C@@H](CN(CCCC)S(C)(=O)=O)c1ccccc1,–,·,·,·,·,·
CCOC(=O)C1CCN(C(=O)Nc2ccc3nc(-c4ccco4)c(-c4ccco4)nc3c2)CC1,·,–,–,·,–,66
COc1ccc(/C=N/NC(=O)CCSc2nc3ccccc3s2)cc1OC,–,–,–,–,–,–
CC(Sc1nnc2n1CCCCC2)C(=O)Nc1cccc(S(=O)(=O)N2CCOCC2)c1 (stereo not drawn),–,–,–,–,–,–
CN(C)S(=O)(=O)c1ccc(/C(O)=C2/C(=O)C(=O)N(CCN3CCCCC3)C2c2cccnc2)cc1 (stereo not drawn),–,–,–,4.9,–,–

# Assay outcomes as filed in PubChem BioAssay.
